Most compounds without a hit are left out; they make up all but 2.5% or so of the library.
Cruzain Triton: cruzain (T. cruzi) inhibition with detergent; P25779; purified cruzain, Z-FR-AMC fluorescence, 0.01% Triton; Potency, µM, for inactives: max response, negative = inhibition, hits mostly inhibitors; hit rate 0.43% among 200,000;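 further: plate controls were neutral wells for no effect and buffer without enzyme for full effect; nearly all actives have a fitted effect of over 40% in size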
Target sequence (P25779 123-467 limits assumed): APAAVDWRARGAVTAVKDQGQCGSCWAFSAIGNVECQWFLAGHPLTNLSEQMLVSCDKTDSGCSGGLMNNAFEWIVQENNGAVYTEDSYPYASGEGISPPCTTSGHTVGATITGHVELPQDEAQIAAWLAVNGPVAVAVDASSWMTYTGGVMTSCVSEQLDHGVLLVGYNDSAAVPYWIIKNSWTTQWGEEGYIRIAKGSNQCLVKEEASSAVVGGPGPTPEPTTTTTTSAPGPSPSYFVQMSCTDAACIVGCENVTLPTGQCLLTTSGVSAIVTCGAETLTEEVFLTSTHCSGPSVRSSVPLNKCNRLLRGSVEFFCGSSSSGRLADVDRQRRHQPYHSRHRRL
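Cruzain (1.5 nM) preincubated 15 min at RT with compound in 100 mM sodium acetate pH 5.5, 5 mM DTT, 0.01% Triton X-100. Reaction started with 2 uM Z-FR-AMC; AMC fluorescence (ex 360/em 450 nm) change over 60 s gave rate.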
Cruzain noTriton: cruzain (T. cruzi) inhibition without detergent; P25779; purified cruzain, Z-FR-AMC fluorescence, no detergent; Potency, µM, for inactives: max response, negative = inhibition, hits mostly inhibitors; hit rate 2.3% among 200,000;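 further: plate controls were enzyme without inhibitor for no effect and buffer without enzyme for full effect; nearly all actives have a fitted effect of over 40% in size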
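Purified cruzain at 1.5 nM, pre-incubated 15 min with compound at room temperature in 100 mM sodium acetate pH 5.5, 5 mM DTT, 0.00005% Triton X-100. Reaction started with 2 uM Z-FR-AMC; AMC fluorescence increase over 60 s gives rate.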
* marks the source's active call; other numbers are inactive results. The call rests on the fitted dose curve; in most records, active means well fitted curve in the direction sought with a large enough effect; inconclusive means small, poorly fitted or top-dose-only effect, or another doubt; inactive means no such curve, though single readings can be large; an effect the other way counts as inactive or inconclusive. Potency means the concentration at half of the fitted maximal effect.

Results for O=C1Oc2ccccc2C(=O)/C1=C\N1C(=O)N/C(=C\c2ccccc2O)C1=O ?
Cruzain Triton: -3.7%; Cruzain noTriton: -7.4%

How did COc1ccc(/C=N/NC(=O)CSCc2ccc([N+](=O)[O-])cc2)cc1OC do in these assays?
Cruzain Triton: -3.3%; Cruzain noTriton: -7.2%

What do the screens show for `Cc1nn(-c2ccccc2)c2sc(C(=O)Nc3cccc(Br)c3)cc12`?
Cruzain Triton: -2.3%; Cruzain noTriton: 20µM*

Results for COCCc1ccc(OC[C@H](O)CNC(C)C)cc1 ?
Cruzain Triton: -2.8%; Cruzain noTriton: -9.4%

How did CCCc1cc(=O)[nH]c(SCC(=O)c2cc(C)n(CCOC)c2C)n1 do in these assays?
Cruzain Triton: 0.6%; Cruzain noTriton: 6.2%

What do the screens show for `CCCn1c(-c2ccc(F)cc2)nc2c(NC(C)CCCN(CC)CC)nc(C)nc21` (configuration not stated)?
Cruzain Triton: -5.3%; Cruzain noTriton: -1.6%

Results for CCOC(=O)O[C@@H](C)OC(=O)[C@@H]1N2C(=O)[C@@H](NC(=O)[C@@H](N)c3ccccc3)[C@H]2SC1(C)C ?
Cruzain Triton: -1.5%; Cruzain noTriton: -6.2%

How did Cc1c(NS(=O)(=O)c2ccc3c(c2)OCCO3)cccc1-c1nc2cccnc2s1 do in these assays?
Cruzain Triton: -1.2%; Cruzain noTriton: 15.8µM*

Results for Cc1cc(C(=O)CSc2nnc(-c3ccco3)o2)c(C)n1CC1COc2ccccc2O1 (configuration not stated) ?
Cruzain Triton: 0.6%; Cruzain noTriton: inconclusive

How did Cc1ccc(NCCC(=O)c2ccc(Br)cc2)cc1 do in these assays?
Cruzain Triton: -0.9%; Cruzain noTriton: 20µM*

Results for Cc1ccc2cc(CN(Cc3cccs3)Cc3nnnn3C(C)(C)C)c3nnnn3c2c1 ?
Cruzain Triton: -3.4%; Cruzain noTriton: -5.2%

How did O=C(N/N=C/c1cccc([N+](=O)[O-])c1)c1cccs1 do in these assays?
Cruzain Triton: -5.5%; Cruzain noTriton: -3.3%

Results for C=CCn1c(SCc2cc(C(C)=O)ccc2OCC)nc2ccccc2c1=O ?
Cruzain Triton: 14.1µM*; Cruzain noTriton: inconclusive

Results for Cc1cc(C(=O)CSc2nnc(-c3ccc(F)cc3)o2)c(C)n1CC1COc2ccccc2O1 (configuration not stated) ?
Cruzain Triton: 5.8%; Cruzain noTriton: 15.8µM*

How did Cc1ccc(S(=O)(=O)O[C@H]2CC(C(C)(C)C)CC[C@@H]2c2ccccc2)cc1 (some centres not stated) do in these assays?
Cruzain Triton: 1.4%; Cruzain noTriton: -4.9%

How did CC1=C(C(=O)OC2CCCC2)C(c2cccc(Cl)c2Cl)CC(=O)N1 (configuration not stated) do in these assays?
Cruzain Triton: -10.5%; Cruzain noTriton: -11.7%

How did Cc1cc(NC(=O)COC(=O)c2n[nH]c3ccccc23)no1 do in these assays?
Cruzain Triton: 1.5%; Cruzain noTriton: 2.2%

How did c1ccc(Nc2ncnc3sc4c(c23)CCC4)cc1 do in these assays?
Cruzain Triton: -5.2%; Cruzain noTriton: -6.9%

What do the screens show for `CCOC(=O)CCc1c(C)c2ccc(OCc3nn[nH]n3)cc2oc1=O`?
Cruzain Triton: -7.3%; Cruzain noTriton: 0.3%

Results for CCOc1ccc(CC(=O)Nc2c(C(=O)Nc3ccc(OC)cc3OC)oc3ccccc23)cc1 ?
Cruzain Triton: -0.7%; Cruzain noTriton: 3.2%

How did Cc1ccc(-c2nnn(CC(=O)Nc3ccc(S(=O)(=O)N4CCC(C)CC4)cc3)n2)cc1 do in these assays?
Cruzain Triton: 2.9%; Cruzain noTriton: 10µM*

How did COc1ccc2[nH]c(=O)c(CN(C(=O)c3cccc(Cl)c3)c3ccccc3OC)cc2c1 do in these assays?
Cruzain Triton: -12.9%; Cruzain noTriton: 7.1%

How did O=C(COC(=O)CNC(=O)c1ccccc1)Nc1nc(-c2ccccc2)cs1 do in these assays?
Cruzain Triton: 25.1µM*; Cruzain noTriton: inconclusive

What do the screens show for `Cc1ccc(CNC(=O)CSc2nc3c(sc4ccccc43)c(=O)n2CCCOC(C)C)cc1`?
Cruzain Triton: 1.0%; Cruzain noTriton: -5.1%

Results for O=C(O)c1cccc(SSc2cccc(C(=O)O)c2)c1 ?
Cruzain Triton: 1.8%; Cruzain noTriton: -0.1%

Results for COC(=O)c1c(NC(=O)CN2CCN(Cc3ccc4c(c3)OCO4)CC2)sc(C)c1C ?
Cruzain Triton: 0.9%; Cruzain noTriton: 0.3%

How did CCCCOc1ccc(C(=O)NCC(=O)OC2CCOC2=O)cc1 (configuration not stated) do in these assays?
Cruzain Triton: 20µM*; Cruzain noTriton: inconclusive

Results for CCC(=O)Nc1ccc(-c2cc(-c3ccccc3)nc(-c3ccc(NC(=O)CC)cc3)n2)cc1 ?
Cruzain Triton: 4.5%; Cruzain noTriton: 5.1%

Results for CC(=O)c1ccc2c(c1)C1C(Cl)C(Sc3ccccc3[N+](=O)[O-])CC1C(c1ccccc1[N+](=O)[O-])N2 (configuration not stated) ?
Cruzain Triton: -10.6%; Cruzain noTriton: 3.16µM*

Results for OCCNc1nc(Nc2ccccc2)nc(Nc2ccccc2)n1 ?
Cruzain Triton: -5.7%; Cruzain noTriton: -10.2%

Results for CC1=Nc2cccc3cccc(c23)N1 ?
Cruzain Triton: -2.3%; Cruzain noTriton: -16.1%

What do the screens show for `Nn1cnc2sc3c(c2c1=O)CCC3`?
Cruzain Triton: 0.0%; Cruzain noTriton: 0.6%

Results for Cc1cccc(Nc2nnc(SCC(=O)NC3CCCc4ccccc43)s2)c1 (configuration not stated) ?
Cruzain Triton: -9.3%; Cruzain noTriton: -5.0%

How did Nc1nc2ccccc2nc1N do in these assays?
Cruzain Triton: -18.8%; Cruzain noTriton: 20µM*

Results for O=S(=O)(c1ccc(-c2nnc(SCc3nnc(-c4ccccc4)o3)o2)cc1)N1CCCC1 ?
Cruzain Triton: 0.1%; Cruzain noTriton: inconclusive

Results for COc1cc(Cl)c(C)cc1NC(c1ccccc1)c1nnc(-c2ccccc2Cl)o1 (configuration not stated) ?
Cruzain Triton: -0.8%; Cruzain noTriton: 15.8µM*

How did C/C(=N\NC(=O)CNC(=O)C(c1ccccc1)c1ccccc1)c1ccc(C(C)(C)C)cc1 do in these assays?
Cruzain Triton: 0.8%; Cruzain noTriton: inconclusive

What do the screens show for `CCC(C)NC(=O)Cn1c(=O)n(-c2ccc(OC)c(OC)c2)c(=O)c2ccccc21` (configuration not stated)?
Cruzain Triton: -0.9%; Cruzain noTriton: 9.1%

How did CSc1cc(-c2ccccc2)n(Cc2ccc(Cl)cc2Cl)c(=O)c1C#N do in these assays?
Cruzain Triton: 4.5%; Cruzain noTriton: 25.1µM*

How did CCOC(=O)CC(CC(C)=O)C(=O)OCC (configuration not stated) do in these assays?
Cruzain Triton: 3.9%; Cruzain noTriton: 1.1%

What do the screens show for `COc1ccc(C(=O)COc2ccc(NC(C)=O)cc2)cc1`?
Cruzain Triton: -3.1%; Cruzain noTriton: -25.2%

Results for CNC(=S)N/N=C/c1cccc(OCc2ccccc2F)c1 ?
Cruzain Triton: -10.1%; Cruzain noTriton: inconclusive

How did Nc1ncnc2c1ncn2[C@@H]1O[C@H](COP(=O)(O)OP(=O)(O)OP(=O)(O)OP(=O)(O)OC[C@@H]2O[C@H](n3cnc4c(N)ncnc43)[C@@H](O)[C@@H]2O)[C@H](O)[C@H]1O do in these assays?
Cruzain Triton: 2.1%; Cruzain noTriton: 5.4%

How did Cc1ccc(C(=O)c2cn(Cc3cccc(Cl)c3)c3nc(C)ccc3c2=O)cc1 do in these assays?
Cruzain Triton: -7.5%; Cruzain noTriton: -29.5%

How did Cc1ccc(-c2nnc3c4ccccc4c(C)nn23)cc1NC(=O)c1ccccc1Cl do in these assays?
Cruzain Triton: 0.2%; Cruzain noTriton: 15.3%

Results for c1coc(CN2CN=C(Nc3nc4ccccc4s3)NC2)c1 ?
Cruzain Triton: inconclusive; Cruzain noTriton: 12.6µM*

Results for CCCN1CCN(c2ncnc3sc(C(=O)Nc4cccc(Cl)c4C)c(C)c23)CC1 ?
Cruzain Triton: 2.24µM*; Cruzain noTriton: 15.8µM*

Bioassay records as filed in PubChem BioAssay.
